The chains are these.
B1: PhoQ; a variant is named by its letters at X, in order, P23837 (parent)
chain: MKKLLRLFFPLSLRVRFLLATAAVVLVLSLAYGMVALIGYSVSFDKTTFRLLRGESNLFYTLAKWENNKLHVELPENIDKQSPTMTLIYDENGQLLWAQRDVPWLMKMIQPDWLKSNGFHEIEADVNDTSLLLSGDHSIQQQLQEVREDDDDAEMTHSVAVNVYPATSRMPKLTIVVVDTIPVELKSSYMVWSWFIYVLSANLLLVIPLLWVAAWWSLRPIEALAKEVRELEEHNRELLNPATTRELTSLVRNLNRLLKSERERYDKYRTTLTDLTHSLKTPLXXLQXXLRSLRSEKMSVSDAEPVMLEQISRISQQIGYYLHRASMRGGTLLSRELHPVAPLLDNLTSALNKVYQRKGVNISLDISPEISFVGEQNDFVEVMGNVLDNACKYCLEFVEISARQTDEHLYIVVEDDGPGIPLSKREVIFDRGQRVDTLRPGQGVGLAVAREITEQYEGKIVAGESMLGGARMEVIFGRQHSAPKDE

Over roughly 140,000 sequences, “enrichment ratio after two sorts for PhoP signalling” has its median near 0; the highest 2% begin near 11. Only a selection was taken, and the highest values are over-represented in it overall. Where only a bound is given, the exact number is not on record here.

These results are taken from a collection of fitness landscapes (doi:10.1126/science.1257360).

This assay covers variants of B1. Put plainly: enrichment ratio after two sorts for PhoP signalling (ratio (wild type AVST 3.29)); higher = more functional. The settings on record: with PhoP (E. coli).
On to DWEC, for which the enrichment ratio was at most 0.25.

As to RQRD, the enrichment ratio was at most 0.25.

Consider NCDF, for which the enrichment ratio is at most 0.25.

For HLKR, the enrichment ratio was at most 0.25.

In the case of RGHG, the enrichment ratio is at most 0.25.

For the variant TPEY, the enrichment ratio is at most 0.25.

As for SLIG, the enrichment ratio was at most 0.25.

In the case of YMIK, the enrichment ratio is at most 0.25.

On to RLMY, for which the enrichment ratio was at most 0.25.

Take KLYR: the enrichment ratio was at most 0.25.

With MNMC, the enrichment ratio is 3.1.

For the variant ANMV, the enrichment ratio was determined as 19.1.

ATMS: the enrichment ratio was determined as 6.27.

Regarding ANMW, the enrichment ratio was at most 0.25.

As to AIMS, the enrichment ratio was 14.3.

Consider AKMS, for which the enrichment ratio came to 3.84.

For ANMD, the enrichment ratio is at most 0.25.

As for AAVT, the enrichment ratio came out at 2.41.

With AKVT, the enrichment ratio came out at 12.6.

As for ALVT, the enrichment ratio was 1.4.

Take TNMC: the enrichment ratio was 35.5.

As to LNMC, the enrichment ratio worked out at 7.24.

For FEGD, the enrichment ratio was at most 0.25.

As to YPGN, the enrichment ratio was at most 0.25.

In the case of WAKM, the enrichment ratio is at most 0.25.

Turning to PMHP, the enrichment ratio is at most 0.25.

As for ALWL, the enrichment ratio is at most 0.25.

For the variant HRYP, the enrichment ratio is at most 0.25.

YHPC: the enrichment ratio was at most 0.25.

LYDW: the enrichment ratio was at most 0.25.

As for VILC, the enrichment ratio came out at 0.339.

In the case of DWCS, the enrichment ratio is at most 0.25.

Take ANVT: the enrichment ratio was 15.

For ANND, the enrichment ratio was at most 0.25.

In the case of ADVT, the enrichment ratio was at most 0.25.

As for HFIY, the enrichment ratio is at most 0.25.

For MIKG, the enrichment ratio is at most 0.25.

On to SCIG, for which the enrichment ratio stood at 3.69.

As to SCMG, the enrichment ratio came out at 25.9.

With TYMA, the enrichment ratio amounted to 1.56.

SIMA: the enrichment ratio turned out to be 4.54.

Turning to SCMI, the enrichment ratio stood at 27.9.

For SCMF, the enrichment ratio came to 12.3.

In the case of SCVG, the enrichment ratio amounted to 5.95.

With SCMA, the enrichment ratio turned out to be 15.7.

For SCMW, the enrichment ratio was determined as 6.03.

For KCMF, the enrichment ratio was at most 0.25.

In the case of SCHF, the enrichment ratio was at most 0.25.

With SCMV, the enrichment ratio was determined as 9.09.

On to WPNL, for which the enrichment ratio was at most 0.25.

Consider ERAD, for which the enrichment ratio is at most 0.25.

On to SRLT, for which the enrichment ratio is at most 0.25.

As to KMYN, the enrichment ratio was at most 0.25.

As to IRST, the enrichment ratio was at most 0.25.

On to LAMD, for which the enrichment ratio is at most 0.25.

As to FSHH, the enrichment ratio is at most 0.25.

Consider WVRL, for which the enrichment ratio was at most 0.25.

For YRGN, the enrichment ratio was at most 0.25.

As to TIYR, the enrichment ratio worked out at 2.57.

With IKRH, the enrichment ratio is at most 0.25.

Regarding VSMQ, the enrichment ratio was determined as 2.71.

As for GYAC, the enrichment ratio is at most 0.25.

As for GIYS, the enrichment ratio was at most 0.25.

With GITE, the enrichment ratio was at most 0.25.

Turning to MNFC, the enrichment ratio is at most 0.25.

Regarding GIAC, the enrichment ratio is 11.8.

GNAC: the enrichment ratio came to 12.5.

As to MNAC, the enrichment ratio is 27.7.

In the case of TNAC, the enrichment ratio came out at 3.13.

With LNAC, the enrichment ratio is at most 0.25.

With PCAQ, the enrichment ratio was at most 0.25.

Take DTYT: the enrichment ratio was at most 0.25.

With MFKP, the enrichment ratio was at most 0.25.

With SQVA, the enrichment ratio turned out to be 4.56.

In the case of WPDN, the enrichment ratio is at most 0.25.

Consider HVPR, for which the enrichment ratio was at most 0.25.

Consider KKRG, for which the enrichment ratio is at most 0.25.

With QGVQ, the enrichment ratio was at most 0.25.

As to APCH, the enrichment ratio is at most 0.25.

In the case of SEWI, the enrichment ratio was 3.57.

SLLI: the enrichment ratio worked out at 7.62.

As for SEDT, the enrichment ratio is at most 0.25.

SELI: the enrichment ratio amounted to 24.6.

For the variant KYAS, the enrichment ratio is at most 0.25.

For the variant SLAS, the enrichment ratio turned out to be 5.06.

On to KYLT, for which the enrichment ratio was at most 0.25.

With SELT, the enrichment ratio amounted to 20.5.

For the variant SELA, the enrichment ratio is 12.4.

Turning to SYLI, the enrichment ratio stood at 0.306.

With SEYI, the enrichment ratio was determined as 4.33.

As to SEAS, the enrichment ratio was 26.6.

Regarding WRRM, the enrichment ratio is at most 0.25.

As to YYVL, the enrichment ratio was at most 0.25.

Take IENI: the enrichment ratio is at most 0.25.

GVPH: the enrichment ratio was at most 0.25.

For PCMW, the enrichment ratio is at most 0.25.

As for GSWF, the enrichment ratio is at most 0.25.

In the case of HSKP, the enrichment ratio was at most 0.25.

With WEQY, the enrichment ratio was at most 0.25.

Take IRFS: the enrichment ratio is at most 0.25.

SFLY: the enrichment ratio is 0.911.

As to SELY, the enrichment ratio came out at 11.4.

With NEVT, the enrichment ratio was at most 0.25.

SEVT: the enrichment ratio stood at 16.8.

Regarding MEVT, the enrichment ratio is 27.6.

As to KYLY, the enrichment ratio is at most 0.25.

In the case of QEVT, the enrichment ratio was at most 0.25.

Take SQVT: the enrichment ratio stood at 5.85.

As to SLVT, the enrichment ratio amounted to 0.291.

For SPLS, the enrichment ratio is at most 0.25.

Turning to SELS, the enrichment ratio is 20.9.

For KYLS, the enrichment ratio is at most 0.25.

Regarding PENI, the enrichment ratio is at most 0.25.

PNLE: the enrichment ratio is at most 0.25.

Regarding DQCP, the enrichment ratio is at most 0.25.

Regarding HGEI, the enrichment ratio was at most 0.25.

For SWKP, the enrichment ratio is at most 0.25.

For WESM, the enrichment ratio was at most 0.25.

As for SPLD, the enrichment ratio is at most 0.25.

As to SPLY, the enrichment ratio is at most 0.25.

For STLY, the enrichment ratio was found to be 13.1.

Regarding YTLY, the enrichment ratio worked out at 1.95.

SEAT: the enrichment ratio was determined as 13.6.

As to SEET, the enrichment ratio amounted to 6.48.

With SELD, the enrichment ratio came out at 14.

Turning to SEAA, the enrichment ratio amounted to 14.3.

As to KYLD, the enrichment ratio was at most 0.25.

Regarding STAA, the enrichment ratio was 4.26.

On to SEAD, for which the enrichment ratio worked out at 5.48.

As for SENT, the enrichment ratio turned out to be 2.04.

DWIM: the enrichment ratio was at most 0.25.

Turning to NPSS, the enrichment ratio was at most 0.25.

Consider FFHH, for which the enrichment ratio was 0.731.

As to TYSH, the enrichment ratio worked out at 1.78.

Consider NQDR, for which the enrichment ratio is at most 0.25.

Turning to LYHC, the enrichment ratio is at most 0.25.

As for YVNL, the enrichment ratio was at most 0.25.

RKNY: the enrichment ratio is at most 0.25.

Regarding MNMF, the enrichment ratio is at most 0.25.

For the variant FCKG, the enrichment ratio was at most 0.25.

For the variant AKCC, the enrichment ratio came to 15.2.

HNCC: the enrichment ratio was at most 0.25.

MKCC: the enrichment ratio was at most 0.25.

Regarding TKNH, the enrichment ratio is 11.4.

On to HKCC, for which the enrichment ratio was at most 0.25.

On to HKNH, for which the enrichment ratio is at most 0.25.

As to TKNI, the enrichment ratio came to 13.3.

With HKNI, the enrichment ratio is at most 0.25.

For HNNH, the enrichment ratio was at most 0.25.

For the variant TKNW, the enrichment ratio is at most 0.25.

With ANCC, the enrichment ratio was found to be 0.324.

As to TKCC, the enrichment ratio was determined as 13.1.

As to KKAH, the enrichment ratio is at most 0.25.
